Data taken from PubChem BioAssay (NCI).
The panel holds about 83,000 compounds, 20% with a hit somewhere; the sample as a whole holds those more often.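 Single-concentration screen, 48 h exposure, 96-well plates. Endpoint: percent growth. Below 10 = active.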 Activity calls are given as the source filed them.

tested on: A549/ATCC NSCLC; test: NCI-60 one-dose screen, 48 h (100 = growth as untreated, 0 = no growth, -100 = all killed); details: 10 µM unless noted
Description: Growth inhibition of the A549/ATCC human Non-Small Cell Lung tumor cell line is measured as a screen for anti-cancer activity. Cells are grown in 96 well plates and exposed to the test compound for 48 hours. Compounds are tested at a single concentration, which is 10^-5 M for most compounds. The reported endpoint is percent growth (GI% or GIPRCNT), where numbers from 0 - 100% represent growth inhibition, and numbers from -100% - 0 represent cell death. For example, a value of 40 represents 60% growth inhibition. A value of 0 means no net growth occurred over the course of the experiment. A value of -40 indicates 40% of cells at the beginning of the experiment died by the end of the experiment. A value of -100 means all cells are dead at the end of the experiment.
NCI-60 Human Tumor Cell Lines Screen was performed using the standard one-dose NCI protocol, which is described in more detail at https://dtp.cancer.gov/discovery_development/nci-60/default.htm.
Compounds with GIPRCNT values below 10 were considered active. Activity score was based on GIPRCNT using the following formula: […]
Score is 0 for GIPRCNT values of 100 or above, 50 for GIPRCNT values of 0, and 100 for GIPRCNT values of -100.

| Structure (SMILES) | growth |
| --- | --- |
| CN(C)CCCN(CCC1CCCCC1)CCC1CCCCC1 | 52.5% (inactive) |
| Cc1c(C(=O)C(SC(=S)N2CCOCC2)SC(=S)N2CCOCC2)nnn1-c1ccc([N+](=O)[O-])cc1 | 96.5% (inactive) |
| O=c1[nH]c(CN2CCN(c3ccccc3)CC2)nc2c(Br)cc(Br)cc12 | 101% (inactive) |
| CC1=NC(=S)NC(c2ccccc2)/C1=C1/CC(c2ccccc2O)NN1 (stereo not given) | 100% (inactive) |
| COc1ccc2c(c1)C(c1c[nH]c3ccccc13)(c1c[nH]c3ccccc13)CCO2 | 24.1% (inactive) |
| O=C(O)c1nn(-c2ccc(Cl)cc2)nc1N1CCCC1 | 101% (inactive) |
| Cc1cccc(C)c1NC(=O)Nc1ccccc1 | 86.8% (inactive) |
| Cc1nc2cccc(NCc3ccc(C(=O)NO)cc3)c2c(=O)n1-c1ccccc1 | 34.1% (inactive) |
| CC(=O)OCC(=O)O[C@@H]1C[C@]2(C(C)C)O[C@@]1(C)[C@@H]1CC[C@@H](C)[C@H]1[C@@H]2OC(=O)/C=C/c1ccccc1 | 71.7% (inactive) |
| N#C/C(=C\c1cccc2cnccc12)N1N=NC2C=CC=CC21 (stereo not given) | 64.2% (inactive) |
| COc1cc(/C=C2\C(=O)N(CCOc3cc(O)c4c(=O)cc(-c5ccccc5)oc4c3)c3ccccc32)cc(OC)c1O | 85% (inactive) |
| COc1cc(OCc2cccc(-c3ccc4c(c3)OCCO4)c2C)cc(OC)c1C=O | 69% (inactive) |
| Cc1[nH]c(C2CC(c3ccc(C(F)(F)F)c(F)c3)=NN2C)c(C)c1C(=O)NCC(F)(F)F (stereo not given) | 95.5% (inactive) |
| COC12C=C/C(=C(/C(=O)OCc3ccccn3)C(=O)CCCCCCCCC3(OC)C=C/C(=C(/C(=O)OCc4ccccn4)C(=O)CCCCCCCC1)O3)O2 | 9.81% (active) |
| CCOC(=O)c1c(N)sc2cc(O)ccc12 | 99.7% (inactive) |
| c1ccc(-c2cn3nc(-c4c[nH]c5ccccc45)sc3n2)cc1 | 82.6% (inactive) |
| C#Cc1c(I)n(C2OC(CO[Si](C)(C)C(C)(C)C)C3OC(C)(C)OC32)c(=O)[nH]c1=O (stereo not given) | 92.6% (inactive) |
| O=C1CC2C=CCN2C=C1NC(=O)c1ccccc1 (stereo not given) | 92.6% (inactive) |
| O=C(Cn1cc(CSc2nc3ccccc3o2)nn1)Nc1ccc([N+](=O)[O-])cc1 | 101% (inactive) |
| O=C(NS(=O)(=O)c1ccccc1)n1cc(-c2ccncc2)c(-c2cc(O)cc(Cl)c2)n1 | 97.5% (inactive) |

| Structure (SMILES) | growth |
| --- | --- |
| CN1/C(=C/C=C/c2n(Cc3ccc4ccccc4c3)c(Cl)c(Cl)[n+]2Cc2ccc3ccccc3c2)Oc2ccccc21 | -86.7% (active) |
| COc1ccc(-n2c(=O)n(-c3ccc(-c4nc5ccc(F)cc5s4)cc3)c(=O)c3cccnc32)cc1 | 96.5% (inactive) |
| CC(Cc1cccc2ccccc12)C(N)=O (stereo not given) | 96.7% (inactive) |
| CCOC(=O)CCC(=O)P(=O)(O)O | 96.9% (inactive) |
| C=CCn1c(SCC(=O)Nc2ccc(C(=O)/C=C/c3cc(OC)c(OC)c(OC)c3)cc2)nnc1-c1cc(-c2ccc(S(N)(=O)=O)cc2)nc2ccccc12 | 107% (inactive) |
| CN(C)CC1C(=O)O[C@H]2[C@H]1CC/C(COC(=O)NCc1ccc(Cn3c(=O)sn(CCCI)c3=O)cc1)=C\CC[C@@]1(C)O[C@@H]21 (stereo not given in full) | 101% (inactive) |
| COc1ccc(/C=C\c2cc(OC)c(OC)c(OC)c2)cc1OCC(=O)Nc1nc2ccccc2s1 | 29.9% (inactive) |
| Cc1csc(Nc2nc(-c3cccc(Cl)c3)nc(C(Cl)(Cl)Cl)n2)n1 | 1.73% (active) |
| CCOC(=O)/C(=C/c1ccc([N+](=O)[O-])cc1)C(=O)c1ccccc1 | 71.5% (inactive) |
| COc1ccc(Nc2nc(Nc3cc(C)[nH]n3)c3cc(OC)c(OC)cc3n2)cc1 | -61.2% [20 µM] (active) |
| CCCn1cnc2c(c1=N)C(c1ccc(Cl)cc1)c1sc3c(F)cccc3c1O2 (stereo not given) | 76% (inactive) |
| O=C(CN1C(=O)NC2NC(=O)NC21)N/N=C/c1cccc([N+](=O)[O-])c1 (stereo not given) | 112% (inactive) |
| CN1CCN(c2ccc(Nc3ncc4[nH]c(=O)n(Cc5ccccc5N)c4n3)cc2)CC1 | 97.5% (inactive) |
| CCOC(=O)c1ccc2c(c1)c1c(C)c3cnccc3c(C)c1n2C | -11.8% (active) |
| CSc1nc(CC(C)C)c(C#N)c(=O)n1C | 80.7% (inactive) |
| O=C(Nc1ncc(Cc2ccccc2)s1)c1cc(-c2ccccc2)nc2ccccc12 | 98.2% (inactive) |
| Cc1ccc2c(c1)CC(O)CC1C(=O)N(CCO)CC(=O)N21 (stereo not given) | 76.6% (inactive) |
| C=C1CC[C@@H]2[C@](C)(COC(C)=O)[C@H](OC(C)=O)CC[C@@]2(C)[C@@H]1CC(Nc1ccc(S(=O)(=O)Nc2nccc(C)n2)cc1)C1=CCOC1=O (stereo not given in full) | 63.4% (inactive) |
| [2H]C([2H])([2H])Oc1c(F)cccc1/C=C/C(=O)/C=C(O)/C=C/c1cccc(F)c1OC([2H])([2H])[2H] | 90.9% (inactive) |
| Cc1ccc2c(n1)C[C@H](C(C)(C)O)CC[C@H]2C | 94.4% (inactive) |
